TRHR ag = agonists of human TRH receptor; P34981; TRHR cells, calcium flux fluo-8, FDSS agonist mode; activation, % at 2 µM; actives 0.18% (n = 360,000); AID 493084
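Agonist-mode FDSS calcium read (Ex 480/Em 530, 1 s cycles) in 1536-well TRHR cells with fluo-8 dye, after 10-cycle baseline and 23 nL compound addition; TRH at EC20 (10 nM final) added afterwards for the enhancer phase.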
D1 PAM = potentiators of human D1 dopamine receptor; P21728; HEK293 TREx D1 cells, calcium flux, dopamine EC20 potentiation; potentiation, % at 10 µM; actives 0.036% (n = 360,000); AID 504651; in the data active = potentiation above about 30%
Target sequence (P21728 whole entry, looked up): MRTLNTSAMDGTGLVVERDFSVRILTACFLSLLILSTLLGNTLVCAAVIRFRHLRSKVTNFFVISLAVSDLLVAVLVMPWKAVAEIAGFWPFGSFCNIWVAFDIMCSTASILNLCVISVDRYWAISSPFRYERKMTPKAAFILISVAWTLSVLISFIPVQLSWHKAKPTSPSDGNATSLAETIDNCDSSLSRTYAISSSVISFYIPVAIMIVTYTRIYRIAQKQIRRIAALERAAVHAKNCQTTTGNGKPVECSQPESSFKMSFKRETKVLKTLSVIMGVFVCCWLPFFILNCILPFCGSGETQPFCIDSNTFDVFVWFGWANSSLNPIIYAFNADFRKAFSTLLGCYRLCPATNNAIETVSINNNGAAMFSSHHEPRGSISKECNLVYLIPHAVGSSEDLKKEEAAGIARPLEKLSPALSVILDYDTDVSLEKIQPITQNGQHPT
D1 antag = antagonists of human D1 dopamine receptor | P21728 | activity change, negative = inhibition, % at 10 µM | AID 504652 | actives 3.2% (n = 360,000) | HEK293 TREx D1 cells, calcium flux, dopamine EC80; active compounds read low; in the data active = activity change below about -30%
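Kinetic fluorescence of a calcium dye serves as the read-out. D1-expressing Hek293 Trex cells, induced overnight at 30 C, are exposed to compound for 180 s before an EC80 dopamine addition, then read 180 s further.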
TRHR PAM = allosterically enhances the human TRH receptor | P34981 | TRHR cells, fluo-8 calcium fluorescence, EC20 TRH enhancement | enhancement, % at 2 µM | actives 0.66% (n = 360,000) | AID 493056; in the data active = enhancement above about 30%
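TRHR-expressing cells loaded with fluo-8 calcium dye were read kinetically (ex 480/em 530) during compound addition, then stimulated with an EC20 of TRH (10 nM final). Enhancement of the Gq-mediated intracellular calcium response was scored.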
D1 ag = human D1 receptor agonism | P21728 | HEK293 T-REx D1 cells, calcium flux, agonist mode | activation, % at 2 µM | actives 1% (n = 360,000) | AID 504660
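Tetracycline-induced HEK293 TREx D1 cells, force-coupled to calcium signalling, were dye-loaded with a no-wash calcium kit. Compound was pin-added after a 10 s baseline. Fluorescence was read kinetically at 1 cycle/s for 180 s, with calcium rises flagged as agonism.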
A number is an active result; . = inactive; / = not tested or not shown; ! = not confirmed by another sample. Rows were chosen to be rich in hits. Some 4.7% of all compounds tested hit in one or more screens of this group. Cut-off read from the data, not from the text of the source, unless noted: active = activation above about 30%; inactive = the rest.

SMILES | TRHR ag | D1 PAM | D1 antag | TRHR PAM | D1 ag
COC(=O)c1sc2cccc(F)c2c1S(=O)(=O)N1CCN(c2ccccc2OC)CC1 | . | . | . | . | .
CSc1nc2ccc(S(=O)(=O)N3CCOCC3)cc2s1 | . | . | . | . | .
COc1ccc(C23CC4CC(CC(C4)C2)C3)cc1C(=O)NCCN(C)C | . | . | . | . | 39.4
CCOc1ccc(C(=O)OCC(=O)NC2CCCC2)cc1OCC | . | . | . | . | .
COc1ccc(CN(C)CC(O)COc2ccc(-c3ccccc3)cc2)cc1OC (stereo unspecified) | . | . | . | . | 43
O=S(=O)(Nc1ccc2c(c1)OCCO2)c1cccc(F)c1 | . | . | . | . | .
CCOC(=O)Nc1ccc2c(c1)N(CCCN(C)C)c1ccccc1CC2 | . | . | . | . | 38
COc1ccc(NC(=O)C(OC(=O)CNC(=O)c2ccccc2)c2ccccc2)cc1Cl (stereo unspecified) | . | . | . | . | .
CCCCCn1ccc(=N)cc1 | . | . | . | 36 | .
O=c1c2cnn(-c3ccccc3)c2ncn1Cc1ccccn1 | . | . | -41 | . | .
COc1ccc(-c2cc(C(F)(F)F)c3c(N)c(C(=O)NCCSC)sc3n2)cc1 | . | . | . | . | 31.1
Cc1ccccc1N/C(=N/S(=O)(=O)c1cc(F)ccc1F)c1ccccc1 | . | . | -31 | . | .
CC(NC(=O)CNC(=O)c1ccco1)c1ccccc1 (stereo unspecified) | . | . | . | . | .
Cc1cc(OCc2cc(C(=O)NCc3csc(C(C)C)n3)no2)cc(C)c1Cl | . | . | -41 | . | 71
O=S(=O)(c1cccc(Cl)c1)n1c(/C=C/c2ccccc2Cl)nc2ccccc21 | . | . | -33 | . | .
COc1ccc2c(c1)cc1c(=O)n(CC(=O)NCCCc3ccccc3)nc(C)n12 | . | . | . | . | .
Cc1ccc(NC(=O)NC2CCCCCCC2)cc1 | . | . | -32 | . | .
COc1ccc(OCC(O)CN2CCN(c3ccccc3)CC2)cc1 (stereo unspecified) | . | . | . | . | .
CC[n+]1ccc(/C=C/c2c[nH]c3ccccc23)cc1 | . | . | . | . | 64
Cc1ccc(C)c(S(=O)(=O)N2CCN(C(=O)CSc3ccccc3F)CC2)c1 | . | . | . | . | 31
Nc1ccc(-c2c3ccc(=O)cc-3oc3cc(O)ccc23)c(C(=O)O)c1 | . | . | . | . | 355
Cc1ccc(C)c(NC(=O)C(=O)NCC2CCCN2S(=O)(=O)c2cccs2)c1 (stereo unspecified) | . | . | . | . | .
CCN1C=CC2=C(C#N)C(N)C(C#N)(C#N)C(c3ccccc3C(F)(F)F)C2C1 (stereo unspecified) | . | . | . | . | 33.7
CCS(=O)(=O)NCCc1csc(-c2ccccc2)n1 | . | . | . | . | .
Cn1c(=O)cc(SCC(=O)N2CCN(c3ccccc3F)CC2)c2ccc(Cl)cc21 | . | . | . | . | .
SMILES | TRHR ag | D1 PAM | D1 antag | TRHR PAM | D1 ag
CCOc1ccccc1C(=O)NCC(c1ccc(N(C)C)cc1)N1CCc2ccccc21 (stereo unspecified) | . | . | . | . | .
O=C(c1ccc([N+](=O)[O-])cc1)N(Cc1ccc(Cl)cc1)N1C(=O)CCCC1=O | 36.0 | . | . | . | .
COc1cc(NC(=O)N2CCC3(CC2)Nc2ccccc2-n2cccc23)cc(OC)c1OC | . | . | . | . | .
COc1cc(CNC2CCCC2)cc(Cl)c1OCc1ccccc1F | . | . | -58 | . | 157
O=C(CNc1cc([N+](=O)[O-])ccc1NCCO)Nc1cccc(S(=O)(=O)N2CCCCC2)c1 | . | . | . | . | .
Cc1c(C(=O)Nc2nc(-c3ccc(F)cc3)ns2)oc2ccc(Br)cc12 | . | . | . | . | .
CC(=O)N1C(c2ccccc2O)C[C@]2(C)CC(=O)NC12 (stereo partly specified) | . | . | . | 36 | .
Cc1cc(C)cc(NC(=O)C2CCN(S(=O)(=O)c3ccc4c(c3)oc(=O)n4C)CC2)c1 | . | . | -34 | . | .
CCCCOC(=O)Nc1ccc2c(C)cc(=O)oc2c1 | . | . | . | 40 | .
CCOc1ccccc1NC(=O)CSc1nc2cc(O)ccc2c(=O)n1-c1ccc(OC)c(OC)c1 | . | . | . | . | .
COc1ccc(OC)c(CNS(=O)(=O)c2ccc(-c3coc(C)n3)cc2)c1 | . | . | . | . | .
O=C(Nc1cccc(O)c1)c1cc(-c2cccs2)on1 | . | . | -38 | . | .
CC1=CC(c2ccccc2)n2nnnc2N1 (stereo unspecified) | . | . | -34.8 | . | .
COc1cccc(-c2c(C(=O)N/N=C(\C)c3ccncc3)nnn2-c2nonc2N)c1 | . | . | . | . | .
CCOC(=O)Cc1csc(NC(=O)c2cc(-c3ccncc3)nc3ccccc23)n1 | . | . | . | . | .
O=c1[nH]c(N2CCN(c3ccccc3)CC2)nc2c1CCC2 | . | . | . | . | .
CCCc1nnc(NC(=O)Cn2c(=O)oc3cc(Br)ccc32)s1 | . | . | . | . | 61.8
CN1CCN(CCCOc2ccc(-c3ccccc3)cc2)CC1 | . | . | -33 | . | .
CCCc1c(NC(=O)Nc2ccc(F)cc2)cnn1-c1ccc(Cl)cc1 | . | . | -43.1 | . | .
Cc1c(Cl)cccc1NC(=O)CSc1cc(-c2ccccc2)ncn1 | . | . | . | . | .
CCC(C)(C)NC(=O)C(c1cccs1)N(CC1CCCO1)C(=O)Cn1nnc2ccccc21 (stereo unspecified) | . | . | . | 37.5 | .
CCN(CC)S(=O)(=O)c1cccc(NC(=O)COC(=O)c2n[nH]c(=O)c3ccccc23)c1 | . | . | -31.6 | . | .
Cc1cccc(-c2nnc(NC(=O)c3ccc(Cl)cc3)o2)c1 | . | . | . | . | 57
Cc1nc2ccccc2n1CC(O)COc1ccc(Br)cc1 (stereo unspecified) | . | . | . | . | .
COC(=O)c1ccccc1NC(=O)c1ccc(F)cc1F | . | . | . | . | .
Cn1c(=O)[nH]c(=O)c2c1nc(SCC(O)CO)n2Cc1ccccc1Cl (stereo unspecified) | . | . | -64 | . | .
CCOC(=O)c1cc(-c2ccccc2)n(CCC(=O)Nc2nc3c(C)cccc3s2)c1C | . | . | . | . | .
O=[S+]([O-])(c1ccc2c(c1)OCCO2)N1CCN([S+](=O)([O-])c2ccc(F)cc2Br)CC1 | . | . | . | . | .
